In the supplement of paper PMC10849652:
Targets with a hit are over-represented here; the source holds about 7,900 in all. About 0.6% of all pairs of compound and target were hits.

Legend:
Test in all cases: log2 fold change, soluble protein after heating vs DMSO (PISA); higher = thermal stabilisation; K562 cells, 10 uM, 30 min; active = over 0.2 and 3.5 SD of the protein, either way, in both replicates (recomputed)
[1] = compound: CC1=C(C=C(C=C1)NC(=O)C2=CC(=CC=C2)C(C)(C)C#N)NC3=CC4=C(C=C3)N=CN(C4=O)C
In short: (§1)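 Soluble protein was quantified by TMTpro 16plex LC-MS/MS after channel sums were equalised. It was obtained as the supernatant after 21,000xg for 90 min from pooled aliquots of K562 cells (2×10^6 cells/mL, 10 μM compound, 30 min) heated for 3 min across 48°C-58°C and extracted in PBS with 0.5% NP-40 at 4°C. Thermal stability values are relative to control samples and come from duplicates. They are given as log2 fold changes.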

[2] = compound: CC1=C(C=C(C=C1)NC(=O)C2=CC(=CC=C2)N(C)C)NC(=O)C3=CC=C(C=C3)O
In short: as §1

[3] = compound: CC1=CC=C(C=C1)SC2=C3C=C(SC3=CN=C2)C(=O)N
In short: as §1

[4] = compound: CC1=NC(=CC=C1)C2=C(N=C(N2)C(C)(C)C)C3=CC4=NC=CN=C4C=C3
In short: as §1

[5] = compound: CCCCN(Cc1ccc(C(=O)NO)cc1)C(=O)Nc1ccccc1 [Nexturastat A]
In short: as §1

[6] = compound: CCCS(=O)(=O)Nc1ccc(F)c(C(=O)c2c[nH]c3ncc(-c4ccc(Cl)cc4)cc23)c1F [vemurafenib]
In short: as §1

[7] = compound: CCCS(=O)(=O)Nc1ccc(F)c(C(=O)c2c[nH]c3ncc(Cl)cc23)c1F
In short: as §1

[8] = compound: CCCc1cc(C)[nH]c(=O)c1CNC(=O)c1cc(-c2ccnc(N3CCN(C)CC3)c2)cc2c1cnn2C(C)C
In short: as §1

[9] = compound: CCN(CC)Cc1ccc2cc(COC(=O)Nc3ccc(C(=O)NO)cc3)ccc2c1 [givinostat]
In short: as §1

[10] = compound: CCN(CCCOc1ccc2c(Nc3cc(CC(=O)Nc4cccc(F)c4)[nH]n3)ncnc2c1)CCOP(=O)(O)O [barasertib]
In short: as §1

[11] = compound: CC[C@@H]1C(=O)N(C)c2cnc(Nc3ccc(C(=O)NC4CCN(C)CC4)cc3OC)nc2N1C1CCCC1
In short: as §1

[12] = compound: CC[C@@H]1C(=O)N(C)c2cnc(Nc3ccc(C(=O)N[C@H]4CC[C@H](N5CCN(CC6CC6)CC5)CC4)cc3OC)nc2N1C(C)C [volasertib]
In short: as §1

[13] = compound: CC[C@H](C)N1C=C(C2=C(C=C(C=C21)C3=CN=C(C=C3)N4CCNCC4)C(=O)NCC5=C(C=C(NC5=O)C)C)C
In short: as §1

[14] = compound: CC[C@H](C)[C@@H](C(=O)N[C@@H]([C@@H](C)O)C(=O)N[C@@H](CC(C)C)C(=O)[C@]1(CO1)C)NC(=O)[C@H]([C@@H](C)CC)N(C)C(=O)C [epoxomicin]
In short: as §1

[15] = compound: CCn1c(C(=O)N(C2CC2)C2CC2)cc2c3c(ncn3C)c(Nc3cc(C)n(C)n3)nc21
In short: as §1

[16] = compound: CCn1cc(-c2ccnc3[nH]c(-c4cccc(CN(C)C)c4)cc23)c(-c2ccc(NC(=O)N(C)C)cc2)n1
In short: as §1

[17] = compound: CN(C)CC(=O)Nc1ccc2[nH]c(=O)c3ccccc3c2c1
In short: as §1

[18] = compound: CN(CCOC1=CC=C(C=C1)C[C@H]2C(=O)NC(=O)S2)C3=CC=CC=N3 (racemic) [rosiglitazone]
In short: as §1

[19] = compound: CN1C2=C(C3=C1C(=O)N(N=C3)CC4=CC(=CC=C4)N)SC(=C2)S(=O)C
In short: as §1

[20] = compound: CN1CCC(CNc2ccc3ncc(-c4cccc(OC(F)(F)F)c4)n3n2)CC1
In short: as §1

Measured: log2 fold change

PSMD5 (UniProt Q16401)
UniProt Q16401, sequence (Q16401 whole entry, looked up): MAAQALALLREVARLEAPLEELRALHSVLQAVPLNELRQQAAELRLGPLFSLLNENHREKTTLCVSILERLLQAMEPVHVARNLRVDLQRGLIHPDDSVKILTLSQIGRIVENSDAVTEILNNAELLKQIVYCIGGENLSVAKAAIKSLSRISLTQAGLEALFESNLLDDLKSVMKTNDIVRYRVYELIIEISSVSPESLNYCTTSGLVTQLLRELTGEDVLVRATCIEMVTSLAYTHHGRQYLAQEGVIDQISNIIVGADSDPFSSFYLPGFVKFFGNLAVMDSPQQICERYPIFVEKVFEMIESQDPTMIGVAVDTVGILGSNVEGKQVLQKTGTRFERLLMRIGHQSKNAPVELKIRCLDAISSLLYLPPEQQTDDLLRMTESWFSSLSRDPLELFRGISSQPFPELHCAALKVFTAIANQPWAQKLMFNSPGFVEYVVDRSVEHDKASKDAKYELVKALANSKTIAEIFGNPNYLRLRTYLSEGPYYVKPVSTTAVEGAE
inactive: [1] -0.009 | [2] -0.001 | [3] 0.023 | [4] 0.027 | [5] -0.01 | [6] 0.015 | [7] 0.047 | [8] 0.003 | [9] -0.007 | [10] 0.027 | [11] -0.112 | [13] 0.013 | [14] 0.027 | [15] 0 | [16] -0.026 | [17] -0.011 | [18] 0.012 | [19] -0.043 | [20] -0.038
active: [12] -0.225

PRKCD (UniProt Q05655)
UniProt Q05655, sequence (Q05655 whole entry, looked up): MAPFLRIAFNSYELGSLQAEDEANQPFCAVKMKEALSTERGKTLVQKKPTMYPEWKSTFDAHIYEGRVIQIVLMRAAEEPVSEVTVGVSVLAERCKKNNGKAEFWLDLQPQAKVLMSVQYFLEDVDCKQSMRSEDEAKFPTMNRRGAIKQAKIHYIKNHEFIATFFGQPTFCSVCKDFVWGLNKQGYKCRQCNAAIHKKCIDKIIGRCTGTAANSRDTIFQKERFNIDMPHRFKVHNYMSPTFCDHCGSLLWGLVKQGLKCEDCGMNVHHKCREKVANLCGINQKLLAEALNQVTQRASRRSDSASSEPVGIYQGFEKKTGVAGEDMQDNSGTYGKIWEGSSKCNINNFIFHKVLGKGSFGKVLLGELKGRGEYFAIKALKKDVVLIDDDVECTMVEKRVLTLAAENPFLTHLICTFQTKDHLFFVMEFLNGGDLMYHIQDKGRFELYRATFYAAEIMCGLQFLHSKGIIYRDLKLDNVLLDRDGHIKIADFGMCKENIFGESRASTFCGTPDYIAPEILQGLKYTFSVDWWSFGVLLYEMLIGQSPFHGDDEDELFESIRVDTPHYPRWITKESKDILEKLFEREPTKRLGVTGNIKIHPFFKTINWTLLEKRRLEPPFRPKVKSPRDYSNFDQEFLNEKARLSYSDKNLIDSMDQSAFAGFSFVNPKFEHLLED
inactive: [1] -0.015 | [2] -0.025 | [3] -0.012 | [4] -0.016 | [5] -0.032 | [6] 0.015 | [7] 0.013 | [8] -0.045 | [9] -0.021 | [10] 0.023 | [11] 0.036 | [12] -0.073 | [13] 0.031 | [14] -0.003 | [15] 0.005 | [16] -0.067 | [17] -0.009 | [18] 0.062 | [19] -0.05 | [20] -0.159

PELO (UniProt Q9BRX2)
UniProt Q9BRX2, sequence (Q9BRX2 whole entry, looked up): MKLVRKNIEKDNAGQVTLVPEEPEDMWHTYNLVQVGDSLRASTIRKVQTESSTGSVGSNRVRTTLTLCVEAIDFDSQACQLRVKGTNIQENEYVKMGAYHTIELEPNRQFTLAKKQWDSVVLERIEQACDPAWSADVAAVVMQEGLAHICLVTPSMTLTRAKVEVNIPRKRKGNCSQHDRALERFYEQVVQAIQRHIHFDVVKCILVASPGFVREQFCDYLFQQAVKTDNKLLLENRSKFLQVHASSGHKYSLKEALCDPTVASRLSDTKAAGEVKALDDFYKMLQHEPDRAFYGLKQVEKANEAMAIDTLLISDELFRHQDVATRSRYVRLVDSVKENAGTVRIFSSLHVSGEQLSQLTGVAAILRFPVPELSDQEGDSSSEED
inactive: [1] -0.005 | [2] -0.051 | [3] 0.042 | [4] -0.039 | [5] 0.161 | [6] -0.13 | [7] 0.007 | [8] 0.055 | [9] 0.192 | [10] 0.045 | [11] -0.017 | [12] -0.387 | [13] 0.09 | [14] -0.058 | [15] -0.068 | [16] 0.007 | [17] -0.017 | [18] 0.085 | [19] 0.138 | [20] -0.312

PLBD2 (UniProt Q8NHP8)
UniProt Q8NHP8, sequence (Q8NHP8 whole entry, looked up): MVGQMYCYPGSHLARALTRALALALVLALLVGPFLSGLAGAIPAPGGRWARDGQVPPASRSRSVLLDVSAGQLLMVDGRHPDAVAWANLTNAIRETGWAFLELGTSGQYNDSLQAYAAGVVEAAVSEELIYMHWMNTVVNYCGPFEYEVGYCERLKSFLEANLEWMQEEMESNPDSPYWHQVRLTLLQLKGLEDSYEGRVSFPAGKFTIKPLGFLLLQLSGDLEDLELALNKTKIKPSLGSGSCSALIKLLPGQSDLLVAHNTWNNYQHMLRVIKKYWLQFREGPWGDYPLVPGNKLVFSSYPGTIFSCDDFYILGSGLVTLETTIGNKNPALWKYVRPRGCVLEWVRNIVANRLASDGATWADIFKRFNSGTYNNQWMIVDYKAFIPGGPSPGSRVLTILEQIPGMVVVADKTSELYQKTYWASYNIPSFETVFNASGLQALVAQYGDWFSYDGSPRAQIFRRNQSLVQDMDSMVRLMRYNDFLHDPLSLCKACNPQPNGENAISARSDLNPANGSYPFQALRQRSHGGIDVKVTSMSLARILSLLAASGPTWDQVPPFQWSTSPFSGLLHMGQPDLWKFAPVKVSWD
active: [12] -0.222
inactive: [1] -0.053 | [2] 0.058 | [3] 0.02 | [4] -0.051 | [5] -0.053 | [6] -0.028 | [7] 0.001 | [8] -0.008 | [9] 0.004 | [10] -0.013 | [11] -0.188 | [13] -0.034 | [14] -0.015 | [15] 0.024 | [16] 0.029 | [17] 0.008 | [18] 0.009 | [19] -0.029 | [20] -0.21

QKI (UniProt Q96PU8)
UniProt Q96PU8, sequence (Q96PU8 whole entry, looked up): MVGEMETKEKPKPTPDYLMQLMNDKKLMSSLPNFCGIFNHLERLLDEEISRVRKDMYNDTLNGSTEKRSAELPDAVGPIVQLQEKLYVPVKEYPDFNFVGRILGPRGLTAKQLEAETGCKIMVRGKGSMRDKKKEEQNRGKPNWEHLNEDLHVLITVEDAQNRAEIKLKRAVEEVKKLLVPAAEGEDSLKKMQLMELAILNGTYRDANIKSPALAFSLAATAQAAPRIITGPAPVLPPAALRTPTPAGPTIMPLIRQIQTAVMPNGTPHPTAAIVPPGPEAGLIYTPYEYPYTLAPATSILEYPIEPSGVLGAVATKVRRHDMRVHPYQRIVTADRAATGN
inactive: [1] 0.05 | [2] -0.037 | [3] 0.019 | [4] 0.036 | [5] -0.109 | [6] 0.033 | [7] 0.084 | [8] -0.045 | [9] 0.023 | [10] -0.003 | [11] -0.008 | [12] -0.1 | [13] 0.084 | [14] 0.049 | [15] 0.022 | [16] 0.023 | [17] 0.034 | [18] 0.041 | [19] 0.017 | [20] -0.172

PDS5B (UniProt Q9NTI5)
inactive: [1] -0.088 | [2] 0.086 | [3] 0.176 | [4] 0.109 | [5] -0.011 | [6] -0.032 | [7] 0.32 | [8] -0.058 | [9] 0.135 | [10] 0.047 | [11] -0.004 | [12] 0.024 | [13] 0.12 | [14] 0.105 | [15] -0.113 | [16] 0.103 | [17] 0.079 | [18] 0.035 | [19] 0.131 | [20] -0.41

PIP4P1 isoform 2 (UniProt Q86T03)
UniProt Q86T03, sequence (Q86T03 whole entry, looked up): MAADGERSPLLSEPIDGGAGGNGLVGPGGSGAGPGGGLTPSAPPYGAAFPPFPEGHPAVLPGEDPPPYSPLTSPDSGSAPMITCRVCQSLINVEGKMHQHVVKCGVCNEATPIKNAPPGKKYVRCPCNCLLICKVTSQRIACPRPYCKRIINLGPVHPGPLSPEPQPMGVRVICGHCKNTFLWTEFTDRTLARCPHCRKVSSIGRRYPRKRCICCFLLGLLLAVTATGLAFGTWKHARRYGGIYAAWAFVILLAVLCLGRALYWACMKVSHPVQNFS
inactive: [1] -0.018 | [2] -0.001 | [3] -0.019 | [4] 0.039 | [5] 0.035 | [6] -0.198 | [7] -0.063 | [8] -0.002 | [9] -0.037 | [10] 0.001 | [11] -0.058 | [12] 0.112 | [13] -0.003 | [14] 0.008 | [15] 0.009 | [16] -0.074 | [17] -0.012 | [18] -0.016 | [19] 0.076 | [20] -0.262

PEX11B (UniProt O96011)
UniProt O96011, sequence (O96011 whole entry, looked up, change not shown): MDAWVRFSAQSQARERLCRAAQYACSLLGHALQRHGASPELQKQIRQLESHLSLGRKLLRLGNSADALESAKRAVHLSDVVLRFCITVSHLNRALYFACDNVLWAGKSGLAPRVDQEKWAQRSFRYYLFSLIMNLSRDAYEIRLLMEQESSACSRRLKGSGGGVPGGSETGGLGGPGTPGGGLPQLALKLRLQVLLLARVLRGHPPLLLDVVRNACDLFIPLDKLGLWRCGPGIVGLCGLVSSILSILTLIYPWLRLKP
inactive: [1] 0.06 | [2] -0.039 | [3] 0.321 | [4] -0.008 | [5] -0.076 | [6] 0.08 | [7] 0 | [8] 0.029 | [9] 0.008 | [10] -0.002 | [11] 0.071 | [12] -0.018 | [13] -0.038 | [14] -0.013 | [15] 0.006 | [16] 0.04 | [17] 0.064 | [18] 0.007 | [19] -0.085 | [20] 0.239

PSMA3 (UniProt P25788)
UniProt P25788, sequence (P25788 whole entry, looked up): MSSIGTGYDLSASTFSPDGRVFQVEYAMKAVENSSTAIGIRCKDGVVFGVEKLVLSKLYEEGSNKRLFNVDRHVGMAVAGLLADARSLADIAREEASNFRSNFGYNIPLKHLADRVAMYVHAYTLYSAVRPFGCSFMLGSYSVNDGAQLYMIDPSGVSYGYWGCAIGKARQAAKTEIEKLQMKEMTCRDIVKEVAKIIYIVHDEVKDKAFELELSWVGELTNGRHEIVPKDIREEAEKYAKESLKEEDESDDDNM
inactive: [1] 0.01 | [2] 0.027 | [3] -0.025 | [4] 0.013 | [5] -0.039 | [6] -0.001 | [7] -0.019 | [8] -0.011 | [9] -0.011 | [10] -0.034 | [11] 0.067 | [12] 0.134 | [13] -0.025 | [14] -0.169 | [15] 0.043 | [16] 0.002 | [17] -0.003 | [18] -0.039 | [19] -0.027 | [20] 0.046

PEF1 (UniProt Q9UBV8)
UniProt Q9UBV8, sequence (Q9UBV8 whole entry, looked up): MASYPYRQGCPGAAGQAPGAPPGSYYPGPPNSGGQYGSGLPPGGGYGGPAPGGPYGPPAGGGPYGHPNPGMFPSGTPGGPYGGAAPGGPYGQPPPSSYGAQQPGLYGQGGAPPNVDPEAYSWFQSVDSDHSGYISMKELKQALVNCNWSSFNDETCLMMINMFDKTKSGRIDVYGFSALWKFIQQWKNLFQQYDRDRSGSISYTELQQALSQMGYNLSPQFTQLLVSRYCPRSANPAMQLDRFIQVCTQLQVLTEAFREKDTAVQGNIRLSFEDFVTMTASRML
inactive: [1] -0.011 | [2] -0.075 | [3] 0.027 | [4] 0.013 | [5] 0.032 | [6] 0.008 | [7] 0.073 | [8] -0.045 | [9] 0.022 | [10] 0.122 | [11] -0.144 | [13] 0.035 | [14] 0.101 | [15] 0.045 | [16] 0.002 | [17] -0.061 | [18] -0.022 | [19] -0.005 | [20] 0.048
active: [12] -0.329

PRMT3 (UniProt O60678)
active: [12] -0.411 | [20] -0.953
inactive: [1] 0.016 | [2] -0.025 | [3] 0.044 | [4] 0.076 | [5] -0.026 | [6] 0.056 | [7] 0.055 | [8] 0 | [9] -0.013 | [10] 0.035 | [11] -0.126 | [13] 0.039 | [14] 0.033 | [15] 0.005 | [16] -0.093 | [17] 0.039 | [18] 0.077 | [19] -0.008

PPP4R3B (UniProt Q5MIZ7)
UniProt Q5MIZ7, sequence (Q5MIZ7 whole entry, looked up): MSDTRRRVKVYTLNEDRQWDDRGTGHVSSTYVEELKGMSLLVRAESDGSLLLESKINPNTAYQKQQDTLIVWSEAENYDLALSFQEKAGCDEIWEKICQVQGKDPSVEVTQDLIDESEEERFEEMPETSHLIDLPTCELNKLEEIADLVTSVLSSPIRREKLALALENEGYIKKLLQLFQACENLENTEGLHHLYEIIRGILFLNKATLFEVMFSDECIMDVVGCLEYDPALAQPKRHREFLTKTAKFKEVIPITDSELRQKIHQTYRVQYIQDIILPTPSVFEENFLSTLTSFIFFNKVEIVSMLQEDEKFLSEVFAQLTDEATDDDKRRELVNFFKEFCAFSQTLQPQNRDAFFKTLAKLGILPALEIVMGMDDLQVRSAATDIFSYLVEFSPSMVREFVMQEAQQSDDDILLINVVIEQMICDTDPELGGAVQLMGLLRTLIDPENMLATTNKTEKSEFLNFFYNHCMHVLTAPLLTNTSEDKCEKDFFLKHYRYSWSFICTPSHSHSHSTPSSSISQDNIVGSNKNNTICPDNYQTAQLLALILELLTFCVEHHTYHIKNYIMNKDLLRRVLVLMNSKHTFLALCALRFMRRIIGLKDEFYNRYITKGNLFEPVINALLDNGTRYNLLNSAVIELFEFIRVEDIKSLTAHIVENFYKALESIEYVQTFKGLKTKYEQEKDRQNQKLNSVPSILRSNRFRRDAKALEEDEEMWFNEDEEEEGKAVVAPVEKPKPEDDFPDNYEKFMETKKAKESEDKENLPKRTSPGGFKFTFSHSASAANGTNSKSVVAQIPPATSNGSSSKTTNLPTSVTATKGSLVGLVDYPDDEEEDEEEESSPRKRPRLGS
inactive: [1] 0.006 | [2] 0.014 | [3] 0.008 | [4] 0.024 | [5] -0.063 | [6] 0.017 | [7] 0.009 | [8] -0.017 | [9] 0.049 | [10] 0.029 | [11] -0.052 | [13] 0.05 | [14] -0.011 | [15] -0.03 | [16] -0.074 | [17] -0.001 | [18] 0.06 | [19] -0.074 | [20] -0.15
active: [12] -0.284

PEX7 (UniProt O00628)
UniProt O00628, sequence (O00628 whole entry, looked up): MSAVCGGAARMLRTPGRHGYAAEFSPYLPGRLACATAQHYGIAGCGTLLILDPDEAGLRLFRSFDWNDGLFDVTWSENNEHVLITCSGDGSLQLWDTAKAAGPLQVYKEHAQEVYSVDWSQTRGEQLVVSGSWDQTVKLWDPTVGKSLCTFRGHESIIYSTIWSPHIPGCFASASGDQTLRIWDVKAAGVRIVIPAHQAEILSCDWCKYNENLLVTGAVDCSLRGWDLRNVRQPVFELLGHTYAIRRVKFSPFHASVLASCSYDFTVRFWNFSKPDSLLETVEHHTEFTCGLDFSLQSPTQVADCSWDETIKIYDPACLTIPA
inactive: [1] 0.061 | [2] -0.011 | [3] 0.025 | [4] -0.066 | [5] -0.041 | [6] -0.049 | [7] 0.007 | [8] -0.035 | [9] -0.107 | [10] -0.089 | [11] 0.038 | [12] 0.005 | [13] -0.027 | [14] 0.075 | [15] -0.044 | [16] -0.01 | [17] 0.091 | [18] -0.045 | [19] -0.067 | [20] 0.023
